The values that follow come from PubChem BioAssay (Tox21).

Several values for one entry are separate records, joined by “and”; a condition that tells them apart may be missing. Equal values may be shown once. Results filed as inconclusive are left out. Entries that show only a call come without a potency. Where a structure was tested more than once in an assay, its records may differ in their call. Activity calls are given as the source filed them. The call rests on the fitted dose curve; in most records, active means well fitted cell-killing curve with a large enough effect in the repeat runs; inconclusive means weak or mixed curves; inactive means flat fitted curve, though single readings scatter.
Potency means the concentration at half of the fitted maximal effect.

The nature of the test: qHTS assay to identify small molecule antagonists of the estrogen related receptor (ERR) signaling pathway from Tox21 library - cell viability counter screen (AID 1224834). Further: nearly all actives have a fitted effect of over 30% in size. Conditions: ERR reporter cells viability, CellTiter-Fluor, 17.5 h; series mostly up to 92.4 µM. An excerpt: National Center for Advancing Translational Sciences [NCATS]
NIH Chemical Genomics Center [NCGC]
U.S. Environmental Protection Agency [EPA]
National Institutes of Environmental Health Sciences [NIEHS]
National Toxicology Program [NTP]
U.S. Food and Drug Administration [FDA]
Estrogen related receptors (ERRs), the first orphan nuclear receptors discovered, play an important role in the control of cellular energy metabolism. ERRs are required for high-energy production in response to the environmental challenges. ERR-alpha was also identified as an adverse marker for breast cancer progression; ERR-alpha-positive tumors have a poor prognosis. To screen and to identify environmental compounds that perturb the ERR signaling pathways could provide valuable information for potential therapeutic or preventive measures in the treatment of metabolic disease. To differentiate true ERR antagonists or agonist from cytotoxic substances, the assay is multiplexed with cell viability assay.
Tox21 Assay Protocol Summary:
The ERR cells were dispensed at 2,000 cells/5 ul/well in 1536-well white plates using a Multidrop dispenser. After the assay plates were incubated at a 37 C/5% CO2 incubator for 6 hours, 23 nL of compounds dissolved in DMSO, positive and negative controls or DMSO only was transferred to the assay plate by a pin tool. The plates were incubated at 37 C for 17.5 hours. 1 ul/well of CellTiter-Fluor reagent was added into the assay plates using a Flying Reagent Dispenser. After 30-minute incubation at 37 C/5% CO2, the fluorescence intensity in the plates was measured using a ViewLux plate reader.
(In general: In qHTS, concentration-response curves come from the screen itself.)
On to `COC(=O)[C@H]1[C@H]2C[C@@H]3c4[nH]c5cc(OC)ccc5c4CCN3C[C@H]2C[C@@H](OC(=O)c2cc(OC)c(OC)c(OC)c2)[C@@H]1OC`, for which the Potency was 22.3 µM (active).
On to `O=C(O)Cn1cnnn1`, for which the Potency result was “inactive”.
The same measure, in the same setting: then `O=C(OCc1ccccc1)c1ccc(O)cc1`, with “inactive”; and `Cc1cccc(O)c1C`, with “inactive”; and `CC1=C(C=O)C(C)(C)CC=C1`, with “inactive”.
For `O=C(O)CCc1ccccc1`, the Potency result is “inactive”.
Consider `Nc1ccc(O)cc1`, for which the Potency was 31.8 µM (active) and inactive.
For `OCCN1CCNCC1`, the Potency result was “inactive”.
With `BrC1CCC(Br)C(Br)CCC(Br)C(Br)CCC1Br` (stereo not given), the Potency was 48.4 µM (active).
On to `CCCCCCCCCCCCCCCCCl`, for which the viability change, negative = cytotoxic is 1.81% [at 19 µM] (inactive).
With `CCC(C)(C)C(=O)O[C@H]1C[C@@H](C)C=C2C=C[C@H](C)[C@H](CC[C@@H]3C[C@@H](O)CC(=O)O3)[C@H]21`, the Potency result is “inactive”.
Turning to `CC(=O)N[C@@H](CS)C(=O)O`, the Potency entry was “inactive”.
Still for that read-out and setting: then `CC(C)(c1ccccc1)c1ccc(Nc2ccc(C(C)(C)c3ccccc3)cc2)cc1`, with “inactive”.
Take `CCn1cc(C(=O)O)c(=O)c2cc(F)c(N3CCNC(C)C3)c(F)c21` (stereo not given): the Potency result was “inactive”.
Turning to `Nc1nc(=S)c2[nH]cnc2[nH]1`, the Potency is 11.9 µM (active) and 4.33 µM (active).
For the compound `CC(=O)Nc1ccc(C(=O)CCl)cc1`, the Potency entry is “inactive”.
Turning to `c1cnc2cc3c(cc2n1)C1CNCC3C1`, the Potency entry is “inactive”.
For `CC(C)(C)c1ccc(O)c(C(C)(C)C)c1`, the Potency is 48.4 µM (active) and 61.1 µM (active).
For `COc1cc(C(=S)N2CCOCC2)ccc1O`, the Potency result is “inactive”.
On the same count and under the same terms, under `Cc1cccc2n[nH]nc12` stands “inactive”; under `C=CC(=O)OCCCCCCCC`, “inactive”.
The same measure, in the same setting: under `CC[C@]1(O)C[C@@H]2CN(CCc3c([nH]c4ccccc34)[C@@](C(=O)OC)(c3cc4c(cc3OC)N(C)[C@H]3[C@@](O)(C(=O)OC)[C@H](OC(C)=O)[C@]5(CC)C=CCN6CC[C@]43[C@@H]65)C2)C1` stands 0.841 µM (active); under `c1ccc2cc3c(ccc4ccccc43)cc2c1`, “inactive”.
Same read-out and setting: under `c1ccc2n[nH]nc2c1` stands “inactive”; under `O=C(O)CP(=O)(O)O`, “inactive”.
As for `CCn1c2ccccc2c2cc(N)ccc21`, the Potency result was “inactive”.
In the case of `c1ccc2c(c1)-c1cccc3c1c-2cc1ccccc13`, the Potency result is “inactive”.
Take `CCCOC(=O)c1cc(O)c(O)c(O)c1`: the Potency was 54.2 µM (active) and 61.1 µM (active).
Take `CCN1CCCC1CNC(=O)c1cc(S(=O)(=O)CC)c(N)cc1OC` (stereo not given): the Potency entry was “inactive”.
As to `O=c1n(CC2CO2)c(=O)n(CC2CO2)c(=O)n1CC1CO1` (stereo not given), the Potency is 60.8 µM (active).
As to `NC(N)=Nc1nc(CSCC/C(N)=N/S(N)(=O)=O)cs1`, the Potency result is “inactive”.
Regarding `CC(C)CCOCc1ccccc1`, the Potency entry was “inactive”.
Turning to `CCCCCCCCCCCC[N+](C)(C)C`, the Potency was 48.4 µM (active).
On to `CCCC(=O)c1ccccc1`, for which the Potency result was “inactive”.
As for `CCCCN(CCO)CCCC`, the Potency entry is “inactive”.
The same measure, in the same setting: then `CC(C)(C)c1cc(C(C)(C)C)c(O)c(C(C)(C)C)c1`, with “inactive”.
For the compound `Cc1ccc(-c2cc(C(F)(F)F)nn2-c2ccc(S(N)(=O)=O)cc2)cc1`, the Potency was 48.4 µM (active) and 61.1 µM (active).
On to `Cc1cc(C(C)(C)C)c(O)c(C(C)(C)C)c1`, for which the Potency entry was “inactive”.
As to `Cc1cccc([N+](=O)[O-])c1C(=O)O`, the Potency result was “inactive”.
As to `CC(=O)C1=C(C)[C@@H]2C[C@@]3(C1)[C@H](C)CC[C@H]3C2(C)C`, the Potency entry was “inactive”.
